# This is a sample that favours compounds with a hit; in the whole collection about 8% have one here.
# FMDV antiviral = High Throughput Screening for Foot and Mouth Disease Virus Antivirals; Potency, µM (highest dose often 57.9 µM), usual class: inhibitors; 1.2% of 410,000 active; FMDV antiviral cell-based qHTS; calls by dose curve; tested in HEK293T cells; also: read-out not given here; nearly all actives have a fitted effect of over 45% in size
# SARS PLpro yeast = qHTS of Yeast-based Assay for SARS-CoV PLP; S. cerevisiae expressing SARS-CoV PLpro, growth rescue; Potency, µM (highest dose often 32.9 µM), most hits filed as activators; 0.19% of 330,000 active; calls by dose curve; also: nearly all actives have a fitted effect of over 55% in size
# HCMV inh = qHTS Assay for inhibitors of the human cytomegalovirus (HCMV); HFF cells, HCMV-luciferase reporter, 72 h; hits give low values; activity change, negative = inhibition, % at 57.5 µM; 4.5% of 410,000 active; AID 1259415, 2018; in the data active = activity change below about -60%; inconclusive = no clear call, values can overlap the other calls; inactive = above about -39%
#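 Luciferase read-out from HCMV-luciferase-infected HFFs (MOI 1 PFU/cell) 72 h post infection at 37C; compounds added after 16 h cell attachment; activity normalized between buffer-only basal and Salinomycin (10uM) inhibitor controls.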
# Marburg entry inh = qHTS for inhibitors of binding or entry into cells for Marburg Virus; Marburg virus pseudotyped entry inhibition, cell reporter; Potency, µM (top dose mostly 37.8 µM), hits mostly inhibitors; 1.8% of 300,000 active; AID 540276, 2011; calls by dose curve; tested in HEK293 cells
# Lassa entry inh = qHTS for Inhibitors of binding or entry into cells for Lassa Virus; Lassa virus pseudotype entry inhibition, cell reporter; 1.2% of 300,000 active; Potency, µM (series often up to 37.9 µM), hits mostly inhibitors; calls by dose curve; tested in HEK293 cells; also: nearly all actives have a fitted effect of over 50% in size
# HCV inhibitor = qHTS Assay for Inhibitors of Hepatitis C Virus (HCV) | 3.4% of 340,000 active | Huh7.5.1 HCVcc-Cre infection, luciferase reporter, 44 h | Potency, µM (titrated, usually from 41.8 µM), usual class: inhibitors; active = well fitted inhibition curve with a large enough effect; inconclusive = small, poorly fitted or top-dose-only effect, or another doubt; inactive = no such curve, though single readings can be large or run the other way
#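 Seed cells (1,000/well) for 4 h; treat with compound and infect with HCVcc-Cre, moi about 0.5. Incubate 44 h, then detect luciferase activity.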
# A number is an active result; i = inactive; ? = inconclusive; nt = no result given; ! = not confirmed by another sample.
SMILES,FMDV antiviral,SARS PLpro yeast,HCMV inh,Marburg entry inh,Lassa entry inh,HCV inhibitor
Cn1cccc1/C=N\NC(=O)Cc1ccc(Br)c2ccccc12,?,i,-79.9,nt,nt,10µM
COc1ccc(C(=O)ON=C2C=C(C)C(=O)C(C)=C2)cc1,i,i,-76,nt,nt,i
Fc1ccc(N2CCN(c3ncnc4c3nc3n4CCCCC3)CC2)cc1,25µM,nt,i,nt,i,nt
CCCCCCC[N+](CC)(CC)CCCCc1ccc(Cl)cc1,18µM,nt,-101,nt,nt,?
Cc1ccc(Nc2nnc(-c3ccc(N4CCOCC4)c([N+](=O)[O-])c3)c3ccccc23)cc1,i,i,-88.6,?,?,25.1µM
COc1ccccc1NS(=O)(=O)c1cccc(NC(=O)c2[nH]c(C)c(C(C)=O)c2C)c1,i,i,i,nt,nt,13µM
COc1ccc(C(=O)Cn2c(C(=O)/C=C/c3ccccc3)nc3ccccc32)cc1,8.91µM,i,i,?,?,?
NS(=O)(=O)c1ccc(N2CCN(CCOc3ccc(Cl)cc3)CC2)nc1,?,i,-84,?,?,?
Fc1ccc(NC(=S)Nc2ccc(Br)cc2)cc1,i,i,-79,i,?,?
Cc1ccc2c(CN3CCN(C(=O)c4ccc(Br)cc4)CC3)cc(=O)oc2c1,i,nt,i,i,i,nt
CCn1c(=O)n(CC)c2cc(N3CCCCC3)c(NC(=O)Nc3ccccc3Cl)cc21,i,nt,i,nt,?,nt
CCN(C(=O)C1CCCN(c2ncnc3c2nc2n3CCCCC2)C1)c1cccc(Cl)c1 (stereo not given),?,i,-87!,nt,?,i
Cc1ccc(-c2nc(-c3ccccc3)no2)cc1,11µM,i,i,?,?,i
CCN(CC)CCn1nc2c3c(cccc3c1=O)-c1ccccc1-2,?,i,-99,nt,nt,10µM
Cc1ccc(NC(=O)N2CCC(CN3CCCC3)CC2)c(C)c1,i,nt,i,nt,i,nt
CC(C)CNC(=O)c1cc([N+](=O)[O-])ccc1N1CCCCC1,i,i,?,i,i,i
NC(=O)[C@H]1CC2(CC(c3cccc(NC(=O)COc4ccc(Cl)cc4)c3)=NO2)CN1C(=O)Cc1ccc([N+](=O)[O-])cc1 (stereo not given in full),?,i,-78,nt,nt,1.6µM
O=C(NCC(c1ccco1)N1CCc2ccccc21)c1ccc([N+](=O)[O-])cc1 (stereo not given),?,i,i,?,i,?
c1cncc(-c2csc(NCc3ccco3)n2)c1,i,i,i,?,i,i
CCOc1ccc(-n2c(=O)c3c4c(sc3n(Cc3cccc(C)c3)c2=O)CCCC4)cc1,?,nt,i,i,i,nt
S=C(Nc1ccc(Nc2ccccc2)cc1)Nc1ccccn1,i,i,-95,?,?,10µM
CCc1c(C)sc2c1CCN(Cc1ccc(C#N)cc1)C2c1ccccc1 (stereo not given),i,nt,i,nt,?,nt
CS(=O)(=O)Nc1cccc(Nc2nccc3[nH]c(-c4cccc(C(F)(F)F)c4)cc23)c1,nt,nt,i,nt,nt,nt
COc1cccc(C(=O)NNC(=O)C(=O)N2CCCCC2)c1,i,i,-67.4,i,i,i
CCOc1ccc(CNC(=O)C2CCN(S(=O)(=O)N3CCCCC3)CC2)cc1,i,nt,i,nt,i,nt
SMILES,FMDV antiviral,SARS PLpro yeast,HCMV inh,Marburg entry inh,Lassa entry inh,HCV inhibitor
COc1ccc(Cn2c(C(=O)O)c(CNCc3ccc(C)o3)c3ccc(C)cc32)cc1,i,nt,i,nt,?,nt
CCc1cccc(C)c1NC(=O)CSc1nc2ccccc2nc1Cc1ccccc1,i,nt,-68.1,nt,i,nt
Cn1c(=O)n(C/C=C/c2ccccc2)c(=O)c2c1nc1n2CCCN1c1ccc(F)cc1,?,i,i,?,?,11µM
O=C(O)c1ccc2c(c1)C(=O)N([C@H](Cc1ccc(Cl)cc1)C(=O)O)C2=O,nt,i,nt,nt,nt,nt
CCOc1ccc(C(c2c(O)cc(C)n(CCOC)c2=O)N2CCC(C)CC2)cc1 (stereo not given),i,nt,i,nt,i,nt
COc1ccc(-c2cncnc2-c2ccc(OC)cc2O)cc1,?,i,-63.8,nt,nt,i
O=C(Nc1ccc2c(c1)OCCO2)c1ccc(Br)cc1,i,i,i,4µM,?,?
COc1ccc(CNC(=O)Cn2c(=O)nc(-c3ccccc3F)c3cc(Cl)ccc32)cc1OC,i,nt,i,nt,?,nt
CSc1ccc(/C=N/Nc2cccc(C(=O)O)c2)cc1,2.2µM,i,nt,?,0.89µM,i
Nc1ccc2c(c1)C(=O)c1ccccc1C2=O,i,i,i,i,i,?
CCCN1CCc2cc(O)cc3c2C1Cc1ccc(O)c(O)c1-3 (stereo not given),i,nt,nt,35µM,nt,nt
O=c1[nH]c(SCc2ccc(Cl)cc2)nc2ccccc12,i,i,i,nt,nt,i
O=S1(=O)c2ccccc2N(Cc2ccccc2Cl)c2ccccc21,?,nt,i,nt,i,nt
CN(C)c1ccc(NS(=O)(=O)c2ccc(-c3csnn3)cc2)cc1,i,i,-65.5,?,?,?
COc1ccc(NC(=O)c2cn(-c3ccccc3)nc2-c2ccncc2)cc1,i,i,i,?,i,i
COc1ccc2c(c1)CC(C(=O)Nc1c(C)cc(C)cc1C)CO2 (stereo not given),i,nt,i,nt,i,nt
Cn1c(/C(C#N)=C/c2ccc(O)cc2)nc2ccccc21,i,i,i,nt,nt,i
COc1cc2c(cc1OC)[C@@H]1O[C@](CCCCN3C(=O)c4ccccc4C3=O)(C2)Oc2c1c(=O)oc1ccccc21,nt,nt,nt,i,nt,nt
Cc1ccc(OCc2cc(C(=O)N(CCO)Cc3cccs3)no2)cc1C,i,i,i,i,?,i
CNC(=S)NNc1nc(-c2ccccc2)c2cc(Cl)ccc2n1,i,nt,-72.3,?,i,i
CCCCn1cc(S(=O)(=O)c2ccc(CC)cc2)c(=O)c2cc(F)c(N3CCCC(C)C3)cc21 (stereo not given),i,nt,i,nt,?,nt
Cc1nnc(SC(C)C(=O)Nc2ncc(Cl)cc2Cl)n1Cc1ccccc1 (stereo not given),i,i,i,i,i,i
NC(=O)c1ccc(NC(=O)c2ccc(CN3CCOCC3)cc2)cc1,i,i,i,i,i,i
Cc1cc(C)n2nc(C(=O)NCCc3ccccc3)nc2n1,i,i,i,i,?,i
COc1cccc(-c2nc(N3CCC(C)CC3)c3ccccc3n2)c1O,i,i,i,?,i,?
SMILES,FMDV antiviral,SARS PLpro yeast,HCMV inh,Marburg entry inh,Lassa entry inh,HCV inhibitor
COc1ccc(N(CC2CO2)S(=O)(=O)c2ccccc2)cc1 (stereo not given),i,i,-62,i,i,i
c1ccc(N2CCN(c3ncnc4c3nc3n4CCCCC3)CC2)cc1,10µM,nt,-76,nt,?,nt
Cc1nc2c(o1)CCc1ccccc1[C@H]2N1CCN(C)CC1,nt,nt,nt,i,nt,nt
Cc1ccc(Cn2c(CN3CCC(C(=O)NCc4cccnc4)CC3)cc3ccccc32)cc1,?,nt,i,nt,i,nt
CC[C@H](C)Cc1cn([C@@H](CCCN=C(NC(=O)OC(C)(C)C)NC(=O)OC(C)(C)C)C(=O)NCCCCCCCCCCC(=O)N2CCN(C(=O)OC(C)(C)C)CC2)nn1,i,i,nt,nt,nt,i
O=C1CN(/N=C/c2ccc([N+](=O)[O-])o2)C(=O)N1,i,i,i,?,?,25.1µM
CCOc1ccccc1NC(=O)c1cn(C2CCCC2)c(=O)c2c1c1ccccc1n2C,i,nt,?,?,?,nt
COc1ccc(/C(C)=N/Nc2nc(C)cc(-c3ccccc3)n2)cc1,?,nt,-94,2.5µM,?,10µM

# Screening results (PubChem)
